# Laboratory results taken from PubChem BioAssay (NCI).
# The panel holds about 83,000 compounds, 20% with a hit somewhere; the sample as a whole holds those more often.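 Step 1: grow cells in 96-well plates. Step 2: add test compound at a single concentration. Step 3: incubate 48 h. Step 4: record percent growth.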 Values without a mark were called inactive. Calls of active or inactive are those of the source. Rule for the calls: active = growth percent below 10; inactive = the rest.
# Test system: IGROV1 ovarian
# Assay: NCI-60 one-dose screen, 48 h (100 = growth as untreated, 0 = no growth, -100 = all killed)
# Details: 10 µM unless noted
row,Compound,growth
1,CCCCCCCCCCCCNC(=O)[C@H]1CSC(c2ccsc2)N1 (stereo not given in full),-66.7% (active)
2,COc1cc(C2NN=C3c4ccccc4CCC32)cc(OC)c1OC (stereo not given),26.1%
3,O=C(N/N=C/C=C\c1ccccc1)C(=O)N/N=C/C=C/c1ccccc1,106%
4,CN1CCN(Cc2ccc(NC(=O)c3cncc(C#Cc4cnc(N)c5ccncc45)c3)cc2C(F)(F)F)CC1,4.51% (active)
5,N=C(N)c1ccc(-c2ccc(-c3ccc4ccccc4c3)s2)cc1,91.3%
6,N=C(N)c1ccc(-c2ccc(-c3ccc(-c4cccs4)s3)s2)cc1,96.2%
7,COc1ccc(-c2ccc(-c3ccc(C(=N)N)s3)s2)cc1Cl,5.34% (active)
8,O=c1[nH]c2ccc(Br)cc2c2c1C(c1ccc(Cl)cc1)c1c(ncn3nc(-c4ccco4)nc13)O2 (stereo not given),44%
9,N=C(N)c1ccc(-c2cc(Cl)cc(Cl)c2)cn1,89.1%
10,Cc1nc2ncccc2nc1Nc1ccc(S(=O)(=O)Nc2cncs2)cc1,51%
11,Cc1cc(N/N=C/c2nc(-c3ccccc3)oc2C)c2cc(Cl)ccc2n1,-83.7% (active)
12,Cc1nc2ncccc2nc1Nc1ccc(S(=O)(=O)Nc2ccccn2)cc1,72.6%
13,NC(=S)N/N=C1\CCCC(C(F)(F)F)C1 (stereo not given),13.7%
14,Oc1ccc2cc(Br)ccc2c1-c1c(O)ccc2cc(Br)ccc12,28%
15,CCC(=O)Oc1ccc(/C(=C(/C)Cc2cccc(OC)c2)c2ccc(OCCN(C)C)cc2)cc1,95.4%
